Values joined by “and” are separate entries in the source; they are usually repeats but may differ in a detail not shown here. Equal entries are not always repeated. Screen size: about 360,000 compounds; about 3,100 (0.86%) were called active.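 Rule for the calls: active = at least 50% inhibition at 5 µM, scaled per plate between neutral and stimulator controls; inactive = the rest.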 Shown is part of a subset that was picked to be rich in actives.
assay: inhibitors of PAF-induced NF-kB signaling, primary screen, cell-based, GFP fluorescence, uHTS (AID 588850); conditions: KKLEB NF-kB-GFP reporter, GFP fluorescence overnight, at 5 µM, stronger effect = higher value;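 note: PAF is a Pseudomonas aeruginosa culture filtrate used as stimulus; plate controls were PAF-stimulated DMSO wells for no effect and unstimulated DMSO wells for full effect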

SMILES | inhibition
Nc1nnc(C2CCCC2)s1 | 0% (inactive)
O=C(Cn1c(NCCO)nc2ccccc21)c1ccc(Cl)cc1Cl | 1.6% (inactive)
O=C(Nc1ccc(F)c([N+](=O)[O-])c1)C1CCCO1 (configuration not stated) | 4.8% (inactive)
CCOc1ccc(NC(=O)CSc2ncnc3c2sc2ccccc23)cc1 | 5.6% (inactive)
COc1ccc(CNc2ncnc3ccccc23)cc1 | 51.6% (active)
COc1ccc(CC(=O)c2ccc(O)cc2O)cc1OC | -7.8% (inactive)
COc1ccc(NC(=O)C2C3CCC(O3)C2C(=O)O)cc1OC (configuration not stated) | -25.3% (inactive)
Cc1ccc(S(=O)(=O)CCC(=O)Nc2nnc(CC(C)C)s2)cc1 | 8.1% (inactive)
C#C[C@]1(O)CC[C@H]2[C@@H]3CCC4=CC(=O)CC[C@@H]4[C@H]3CC[C@@]21CC | 3.1% (inactive) and 6.1% (inactive)
COc1ccc(NC(=O)CSCc2ccc([N+](=O)[O-])cc2)cc1OC | 2.8% (inactive)
O=[N+]([O-])c1ccc(Oc2ccc(F)cc2Br)c2ccncc12 | 65% (active)
CC(Nc1ccc([N+](=O)[O-])cc1[N+](=O)[O-])c1ccccc1 (configuration not stated) | 4.8% (inactive)
O=C(c1ccc(Cl)c(S(=O)(=O)N2CCCCCC2)c1)N1CCN(c2ccc(O)cc2)CC1 | 2.4% (inactive)
O=S(=O)(Nc1ccc(O)c2ccccc12)c1ccc(OC(F)(F)F)cc1 | 96% (active)
CCN(Cc1ccccc1)C(=O)CSc1nc(C)cc2c1C(=O)OC2 | 5% (inactive)
CC(=O)c1cccc(-c2cnc3c(NC=O)cc(-c4ccc(N(C)C)cc4)cn23)c1 | 29.8% (inactive)
N#Cc1cccc(NC(=O)COC(=O)c2ccccc2C(=O)c2ccc(Cl)c([N+](=O)[O-])c2)c1 | 86.9% (active)
COc1ccccc1C(=O)Nc1nc2nc(-c3ccccc3)cc(=O)n2[nH]1 | -8% (inactive)
CCN1CCC2(CC1)N=C(c1ccc(F)cc1)C(=S)N2C(=O)c1ccc(C)cc1 | 18% (inactive)
COc1ccccc1-c1nnc2n1N=C(c1ccc(OC(F)F)c(OCC3CC3)c1)CS2 | 49.1% (inactive)
Cc1ccc(CNC(=O)c2ccc(CS(=O)Cc3cccc(Cl)c3)o2)cc1 (configuration not stated) | 1.3% (inactive)
Cc1ccc(S(=O)(=O)N2CCCC2CO)cc1 (configuration not stated) | -11% (inactive)
CC(C(=O)N1CCOCC1)N1c2cccc3cccc(c23)S1(=O)=O (configuration not stated) | 4.3% (inactive)

SMILES | inhibition
COc1ccccc1CN(C)c1nnnn1-c1ccccc1 | -3.9% (inactive)
O=c1ccc2c(-c3ccccc3S(=O)(=O)O)c3ccc(O)c(O)c3oc-2c1O | 22% (inactive)
O=C(c1cnn(-c2ccc(Cl)cc2)c1)c1ccccc1O | -14.6% (inactive)
COc1ccc(-c2cc(C(=O)N(C)Cc3ccc(OC)c(OC)c3OC)c3ccccc3n2)cc1OC | 27% (inactive)
O=C(Nc1cc(S(=O)(=O)N2CCCCC2)ccc1Cl)C1COc2ccccc2O1 (configuration not stated) | 24.5% (inactive)
CC(C)CC1C(=O)N(Cc2cn(Cc3ccco3)nn2)CCS(=O)(=O)N1Cc1ccc(-c2ccc(Cl)c(Cl)c2)cc1 (configuration not stated) | 66.8% (active)
CCOC(=O)c1c(NC(=O)CSc2nccc(=O)[nH]2)sc(C)c1C | -8.3% (inactive)
O=C(Nc1nnc(-c2ccc(F)cc2)s1)c1c(F)cccc1Cl | 11% (inactive)
Cc1[nH]c(=O)c(C(=O)/C=C/c2ccccc2)c2c1CCCC2 | 51.1% (active)
Cc1ccc(CS(=O)(=O)c2ncc(Cl)c(C(=O)Nc3nnc(C)s3)n2)cc1 | 92.5% (active)
Cc1cn([C@H]2C[C@H](O)[C@@H](CNC(=O)[C@H](N)Cc3cccnc3)O2)c(=O)[nH]c1=O | -3.6% (inactive)
COc1cc(OC)cc(C(=O)Nc2ccc(-c3nc4ccccc4o3)c(O)c2)c1 | -44.7% (inactive)
O=C(c1cccnc1)N(Cc1ccccc1)C(=O)c1cccnc1 | 11.6% (inactive)
COc1cc(NC(=O)c2[nH]cnc2C(N)=O)cc(C(=O)Nc2cccc(C(F)(F)F)c2)c1 | 53.2% (active)
COc1ccc(NC(=O)COC(=O)C2COc3ccccc3O2)cc1 (configuration not stated) | 4.2% (inactive)
Cc1ccccc1N1C(=O)C(Oc2ccc(Cl)cc2)C1CNCC1CCCO1 (configuration not stated) | -17.5% (inactive)
O=C1CCC(C(=O)N2CCN(c3ccccc3Cl)CC2)CN1CC1CCCCC1 (configuration not stated) | 25% (inactive)
CC(=O)NC(c1ccccc1)c1nc(-c2ccccc2C)cs1 (configuration not stated) | -32.5% (inactive)
COc1cccc(/C=N/Nc2cc(C)nc(-c3ccccc3O)n2)c1O | 89.8% (active)
O=C(CCN1C(=O)[C@@H]2Cc3ccccc3CN2C1=O)NCCc1ccccc1 | 16% (inactive)
Cn1c(C(=O)O)ccc1S(=O)(=O)N(Cc1ccccc1)Cc1ccccc1 | -3.7% (inactive)
O=C(CSc1nc(C2CC2)nc2ccccc12)Nc1cccc(O)c1 | 50.1% (active)
COc1ccc(-c2cc(C(=O)NCCCN3CCCC3=O)c3ccccc3n2)cc1OC | -14% (inactive)

SMILES | inhibition
C=CCNC(=S)/N=c1/ccccn1Cc1ccccc1 | -16.5% (inactive)
CNC[C@H]1Oc2c(NC(=O)C3CCCCC3)cccc2C(=O)N([C@H](C)CO)C[C@@H]1C | 12.4% (inactive)
O=C(O)CSc1nccc2ccccc12 | -3.7% (inactive)
O=C(NNc1ccccc1Cl)C(O)(c1cccc(C(F)(F)F)c1)c1cccc(C(F)(F)F)c1 | 55.6% (active)
COc1ccc(N(CC(=O)N/N=C/c2cccc3c2OCCO3)S(=O)(=O)c2ccc(NC(C)=O)cc2)cc1 | -5.5% (inactive)
C#CCN(C[C@H]1[C@H](OC(=O)NC2CCCC2)[C@H](OC(=O)NC2CCCC2)C[C@H]2C(=O)N(c3ccccc3)C(=O)[C@@H]12)S(=O)(=O)c1ccc(C)cc1 | 15.8% (inactive)
O=C(c1ccc(Cl)c([N+](=O)[O-])c1)N1CCN(c2ccccc2)CC1 | -1.9% (inactive)
CCOC(=O)C1=CCC2C(=O)N(Cc3ccccc3)C(=O)C12 (configuration not stated) | -1.4% (inactive)
COc1ccc(/C=C/C(=O)c2c(O)cc(OC)cc2OC)cc1 | -12.9% (inactive)
Cc1ccc(C2(C)NC(=O)N(CC(=O)Nc3ccccc3C(=O)N3CCCCC3)C2=O)cc1 (configuration not stated) | -4.5% (inactive)
Cc1nnc(NC(=O)CCC(=O)N2CCC(C)CC2)s1 | 8.8% (inactive)
COc1ccc(NC(=O)c2sc3nc(C)nc(N4CCN(c5ccccn5)CC4)c3c2C)c(OC)c1 | 53.3% (active)
CCNC(=O)CC1C(=O)N(c2ccc(F)cc2)C(=O)N1Cc1cccs1 (configuration not stated) | -17.2% (inactive)
CCCc1nc2c(c(=O)c3ccccc3n2C)c(=O)n1C1CCCCCC1 | 55.9% (active)
Cc1nnc(NC(=O)Cn2c(=O)sc3ccccc32)s1 | -6.1% (inactive)
COc1cc(C(=O)N/C(=C\c2cn(C)c3ccccc23)C(=O)N2CCOCC2)cc(OC)c1OC | -23.4% (inactive)
Cc1cc(OC(=O)c2ccccc2Cl)ccc1N1C(=O)CCC1=O | -7.9% (inactive)
CC(=O)OC(C)C[N+](C)(C)C (configuration not stated) | 80.7% (active)
COc1ccc(/C=C(\C#N)C(=O)NCCCn2ccnc2)cc1 | 10.2% (inactive)
CC1Cn2c(nnc2-c2cccs2)S1 (configuration not stated) | 9.9% (inactive)
OC[C@@H]1CN(Cc2ccc(-c3ccccc3)cc2)C[C@H](n2cnc3c(NC4CCCC4)ncnc32)O1 | -0.3% (inactive)
C=CC(=O)Nc1ccc(Nc2ccnc(Nc3ccc(N4CCN(C)CC4)cc3)n2)cc1 | 55.6% (active)
CCOC(=O)C(=Cc1ccccc1)C(=O)c1ccccc1 | 66.7% (active)

SMILES | inhibition
CCOC(=O)N1CCN(C(=O)c2ccccc2SCC(=O)NCC2CCCCC2)CC1 | -2% (inactive)
CCOC(=O)N1CCC(Nc2c(NCCCN3CCN(c4ccc(OC)cc4)CC3)c(=O)c2=O)CC1 | -6.5% (inactive)
O=C(Nc1ccc2oc(-c3ccccc3F)nc2c1)c1ccco1 | -15% (inactive)
COc1ccc(CCNC(=O)CN(c2ccccc2)S(C)(=O)=O)cc1OC | -0.3% (inactive)
CC(=O)c1ccccc1NC(=O)COC(=O)C1COc2ccccc2O1 (configuration not stated) | -8.8% (inactive)
COc1ccccc1-n1nnnc1S(=O)(=O)Cc1ccc(Cl)cc1 | 85.9% (active)
CC(=O)OCC(=O)C1(O)CCC2C3CC(C)C4=CC(=O)CCC4(C)C3C(O)CC21C (configuration not stated) | 73% (active)
O=C(CNS(=O)(=O)c1cccc(C(F)(F)F)c1)Nc1ccccc1F | -4.7% (inactive)
Cc1nn(-c2ccccc2)c(C)c1/C=N/NC(=O)CSc1nc2ccccc2c(=O)n1-c1ccccc1 | 23.3% (inactive)
Cc1ccc(C)c(NC(CC(=O)c2ccccc2)C(=O)OCC(=O)c2cccs2)c1 (configuration not stated) | -4.5% (inactive)
CCCN(c1ccc(C(C)C)cc1)S(=O)(=O)c1c(C)[nH]c(=O)[nH]c1=O | -4.9% (inactive)
CC(c1ccco1)N(C(=O)COc1ccccc1[N+](=O)[O-])c1ccccn1 (configuration not stated) | 8.2% (inactive)
Cc1ccc(C2CCN(C(=S)Nc3cccc(Cl)c3)C2)cc1 (configuration not stated) | 7.5% (inactive)
O=C(Nc1ccc(Cl)cc1)Nc1nnc(/C=C/c2ccccc2)s1 | 51.2% (active)
Cc1cc(=O)oc2c3c(cc(OCC(=O)NCC(O)c4ccccc4)c12)OC(C)(C)CC3 (configuration not stated) | -24.9% (inactive)
C=CCN1C(=O)C(Cc2ccc(OCC)cc2)SC1=Nc1ccc(C(=O)O)cc1 (configuration not stated) | 4.1% (inactive)
c1ccc(CNc2ncnc3[nH]ncc23)cc1 | 0.6% (inactive)
O=C(CNC(=O)OCc1ccccc1)Oc1cc2oc(=O)cc(-c3ccccc3)c2cc1Cl | 72.8% (active)
O=Cc1ccc(OCc2cn3ccccc3n2)cc1 | -22.3% (inactive)
CCOc1ccccc1Oc1cn[nH]c1-c1ccc(OC)cc1O | 13% (inactive)
CCc1ccc(N(CC(=O)NCc2cccnc2)S(=O)(=O)c2ccccc2)cc1 | -37.4% (inactive)
NC(=O)c1sc2nc3c(c(-c4ccccc4)c2c1N)CCC3 | 78.3% (active)
COc1ccc(C(CC(=O)c2ccccc2)S(=O)(=O)c2ccccc2)cc1 (configuration not stated) | -3.5% (inactive)

— PubChem BioAssay AID588850 (Sanford-Burnham Center for Chemical Genomics, 2011)
